Hits are enriched below; roughly 4% of the tested compounds scored in any of these assays.
TRHR ag: activates the human TRH receptor; P34981; TRHR cells, calcium flux fluo-8, FDSS agonist mode; activation, % at 2 µM; hit rate 0.18% among 360,000; AID 493084; also: 0% is about no effect
Target sequence (P34981 whole entry, looked up): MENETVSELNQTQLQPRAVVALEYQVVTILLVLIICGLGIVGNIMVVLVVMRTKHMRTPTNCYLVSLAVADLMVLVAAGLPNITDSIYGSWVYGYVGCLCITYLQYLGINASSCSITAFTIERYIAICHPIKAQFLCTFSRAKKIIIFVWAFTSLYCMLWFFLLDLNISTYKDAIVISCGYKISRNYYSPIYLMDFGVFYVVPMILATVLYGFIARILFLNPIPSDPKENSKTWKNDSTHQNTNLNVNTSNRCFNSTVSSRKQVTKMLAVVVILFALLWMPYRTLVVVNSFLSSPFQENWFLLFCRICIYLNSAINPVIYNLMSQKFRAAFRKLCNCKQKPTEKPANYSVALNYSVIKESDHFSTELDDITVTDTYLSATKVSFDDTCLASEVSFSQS
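In this calcium-flux screen, cells bearing human TRHR are dye-loaded with fluo-8, baselined for 10 cycles, then exposed to library compounds; positive kinetic calcium responses during the agonist phase mark hits, with TRH as control.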
GRP78 ERSR act: ER stress response induction in glioma | Potency, µM, for inactives: top-dose activation, usual class: activators | hit rate 0.02% among 420,000 | U87-MG GRP78 promoter luciferase reporter, 16 h; active = well fitted activation curve with a large enough effect; also: potency is read from the fitted curve at half-maximal effect; series mostly up to about 76 µM; % of control where 0% means no effect; nearly all actives have a fitted effect of over 35% in size
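Stably transfected U87-MG glioma cells carrying a GRP78-based luciferase sensor; 16 h compound incubation. Luminescence end-point read 10 min after Bright-Glo addition at room temperature.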
TRHR PAM: TRH receptor (human) allosteric enhancement. enhancement, % at 2 µM. P34981. hit rate 0.66% among 360,000. TRHR cells, fluo-8 calcium fluorescence, EC20 TRH enhancement; in the data active = enhancement above about 30%; also: 0% is about no effect
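Enhancer read-out: after compound pinning and an initial kinetic agonist-mode read, an EC20 of TRH (10 nM final) was injected and fluo-8 calcium signal (Ex 480/Em 530) followed at 1 s/cycle for 100 cycles in TRHR-expressing cells.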
D1 antagonist: human D1 dopamine receptor antagonism. activity change, negative = inhibition, % at 10 µM. HEK293 TREx D1 cells, calcium flux, dopamine EC80; hits give low values. P21728. hit rate 3.2% among 360,000; in the data active = activity change below about -30%; also: % is scaled to controls: 0 for no effect and ±100 for the full control effect
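Kinetic fluorescence of a calcium dye serves as the read-out. D1-expressing Hek293 Trex cells, induced overnight at 30 C, are exposed to compound for 180 s before an EC80 dopamine addition, then read 180 s further.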
D1 agonist: activates the human D1 dopamine receptor | P21728 | HEK293 T-REx D1 cells, calcium flux, agonist mode | activation, % at 2 µM | hit rate 1% among 360,000; also: 0% is about no effect
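Agonism was scored from calcium flux recorded over 180 s (1 read/s) after pintool compound addition, following a 10-cycle baseline. Cells were inducible force-coupled HEK293 TREx D1, plated overnight at 30 C and loaded with no-wash calcium dye.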
D1 potentiator: enhances dopamine response at the human D1 receptor; P21728; hit rate 0.036% among 360,000; potentiation, % at 10 µM; HEK293 TREx D1 cells, calcium flux, dopamine EC20 potentiation; AID 504651; in the data active = potentiation above about 30%; also: 0% is about no effect
* hit, by the source's call; . = not tested or not shown. Rule as the data show it, unless noted: active = activation above about 30%; inactive = the rest.

SMILES	TRHR ag	GRP78 ERSR act	TRHR PAM	D1 antagonist	D1 agonist	D1 potentiator
NCc1nc2cccnc2n1Cc1ccccc1Cl	-1	-3%	-3	-31*	0	-2
Cc1cc(OCC(C)C)ccc1/C(O)=C1/C(=O)C(=O)N(Cc2cccnc2)C1c1ccncc1 (configuration not stated)	-1	0%	6	-3	0	-2
O=C(C[n+]1ccccc1Cl)c1ccc(F)cc1	.	-3%	.	.	.	.
Cc1cc(/C=C2\C(=N)N3N=C(S(C)(=O)=O)SC3=NC2=O)c(C)n1Cc1ccccc1	1	1%	-9	27	3	-11
CC(Oc1ccc(Cl)cc1)C(=O)Nc1ccccc1N1CCOCC1 (configuration not stated)	.	-4%	.	.	.	.
COc1ccc(/C=C2\SC(N)=NC2=O)cc1Br	0	3%	4	-17	0	-5
Cc1ccc(Cl)cc1NC(=O)c1sc2nc(-c3ccccc3)cn2c1C	1	0%	5	0	4	-8
COc1cccc(/C=C(\CC(=O)O)c2nc3ccccc3s2)c1	0	1%	34*	1	0	0
CC(CC(=O)NCc1ccc(Cl)cc1)CC1=NS(=O)(=O)c2ccccc2N1 (configuration not stated)	0	-4%	3	-1	1	0
COCC(=O)Nc1cc(C(=O)NC2Cc3ccccc3C2)cc2nc(-c3cccnc3)n(C)c12	.	-2%	.	.	.	.
O=C(NCc1cccnc1)[C@@H]1CC=C[C@@H]2CCN(C3CCCCC3)C(=O)[C@@H]21	.	-2%	.	.	.	.
O=C(CCN1C(=O)S/C(=C\c2ccccc2)C1=O)N1CCOCC1	.	11%	.	.	.	.
C=C(C)C(=O)Nc1cccc(C2=NOC3(C2)C[C@@H](C(N)=O)N(C(=O)c2ccc(OC)cc2)C3)c1 (some centres not stated)	0	0%	6	-33*	1	-7
O=S(=O)(c1ccc2[nH]ccc2c1)N1CCCCCC1	0	-5%	-8	-30*	1	-2
O=C1C(c2cccc(Br)c2)N(CCc2ccccc2)C(=O)CN1C1CCCCC1 (configuration not stated)	-1	-3%	6	-33*	-2	-1
Cc1ccc(-c2cc3ccccc3nc2N)cc1	3	4%	1	-98*	6	-27
Cc1cccc2nc(CSc3nc4ccc([N+](=O)[O-])cc4[nH]3)cn12	-3	-3%	4	-37*	0	-22
O=C(/C=C/c1ccccc1)NC1CC2CCCC(C1)N2Cc1ccccc1 (configuration not stated)	0	.	-22	-96*	2	-10
COc1cc(C(=O)N2CC(C)OC(C)C2)c([N+](=O)[O-])cc1OC (configuration not stated)	0	-1%	-3	-51*	2	-3
Cc1cc(C(=O)Nc2ccccc2-c2nc(CNC(=O)c3cc4ccccc4cn3)c(C)o2)c(C)o1	.	-2%	.	.	.	.
Cc1c2c(c(O)c3c(O)cccc13)C(=O)O[C@H]2C1C(N(C)C)C(O)=C(C(N)=O)C(=O)[C@H]1O (some centres not stated)	.	-1%	.	.	.	.
CCn1cc(C(=O)NCCc2ccc(Cl)cc2)c(=O)c2cc(S(=O)(=O)N3CCc4ccccc4C3)ccc21	1	0%	3	-8	5	0
CC(C)OC(=O)NCCOC(=O)Nc1cccc(Cl)c1	0	-5%	-4	-31*	22	-9
CN(C)C(CNC(=O)Cc1cccc(C(F)(F)F)c1)c1ccco1 (configuration not stated)	1	-3%	6	-48*	5	-2
Cc1csc(NC(=O)c2cc3c(s2)-c2ccccc2OC3)n1	0	-2%	3	-9	3	3
COc1ccc(C(=O)NCC(c2ccc(N(C)C)cc2)N2CCCC2)c(OC)c1 (configuration not stated)	-1	-6%	6	-8	-1	2

Screening results: PubChem, National Center for Advancing Translational Sciences (NCATS)
